In PubChem BioAssay (EPA / NIEHS):
Calls of active or inactive are those of the source. How the source made its calls: active means hit-call score of the fitted dose curve at least 0.9, where 1 is the maximum; inactive means score below 0.9.

Assays:
Settings in all cases: mRNA level, 48 h; actives raise or lower the signal
[1] = read-out: Cytochrome P450 3A7 (Homo sapiens) (UniProt P24462); test: LTEA_HepaRG_CYP3A7: Life Technologies and Expression Analysis (LTEA) Assay for CYP3A7 using HepaRG (AID 2283492)
How it was run: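 Human HepaRG liver cells, 48 h post-plating, switched to serum-free induction medium and exposed in duplicate for 48 h. Dosing: 100 uM top, half-log dilutions, 8 points, 0.5% DMSO vehicle. Read-out: CYP3A7 mRNA, gain or loss fitted against DMSO baseline.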

CYP3A5 (gene 1577) = test: LTEA_HepaRG_CYP3A5: Life Technologies and Expression Analysis (LTEA) Assay for CYP3A5 using HepaRG (AID 2283493)
How it was run: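 HepaRG plated 48 h, switched to serum-free induction medium, chemicals added 48 h (max 100 uM, half-log, 0.5% DMSO). RNA isolated; CYP3A5 by TaqMan qRT-PCR. Gain/loss vs DMSO.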

[2] = read-out: Fatty Acid-Binding Protein 1 (FABP1), FABP1 (gene 2168); test: LTEA_HepaRG_FABP1: Life Technologies and Expression Analysis (LTEA) Assay for Fatty Acid-Binding Protein 1 (FABP1) using HepaRG (AID 2283494)
How it was run: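 Differentiated human HepaRG cells were exposed in duplicate for 48 h in serum-free induction medium to 8-point half-log concentration series topping at 100 uM in 0.5% DMSO. FABP1 mRNA measured by TaqMan qRT-PCR, normalized to ACTB/GAPDH/POLR2A; bidirectional fit versus DMSO.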

[3] = read-out: Cytochrome P450 4A22 (Homo sapiens) (UniProt Q5TCH4); test: LTEA_HepaRG_CYP4A22: Life Technologies and Expression Analysis (LTEA) Assay for Cytochrome P450 4A22 (CYP4A22) using HepaRG (AID 2283495)
How it was run: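 Readout is CYP4A22 transcript induction or loss, quantified by qRT-PCR and normalized to ACTB, GAPDH and POLR2A. Human HepaRG cells receive test chemicals for 48 h at eight half-log concentrations from 100 uM in 0.5% DMSO.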

[4] = read-out: Cytochrome P450 7A1 (Homo sapiens) (UniProt P22680); test: LTEA_HepaRG_CYP7A1: Life Technologies and Expression Analysis (LTEA) Assay for Cytochrome P450 7A1 (CYP7A1) using HepaRG (AID 2283496)
How it was run: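 HepaRG cells plated 48 h, then switched to serum-free induction medium and exposed in duplicate for 48 h to 8-point half-log series from 100 uM in 0.5% DMSO. CYP7A1 mRNA by qRT-PCR (TaqMan), normalized to ACTB/GAPDH/POLR2A; bidirectional fit versus DMSO.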

[5] = read-out: Glutathione S-Transferase (GSTA2), GSTA2 (gene 2939); test: LTEA_HepaRG_GSTA2: Life Technologies and Expression Analysis (LTEA) Assay for Glutathione S-Transferase (GSTA2) using HepaRG (AID 2283497)
How it was run: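 Human HepaRG cells, plated 48 h, then exposed in serum-free induction medium for 48 h to eight half-log concentrations up to 100 uM in 0.5% DMSO, duplicate. GSTA2 mRNA by qRT-PCR, normalized to ACTB/GAPDH/POLR2A; bidirectional fit versus DMSO.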

[6] = read-out: Glutamate-cysteine ligase catalytic (GCLC), GCLC (gene 2729); test: LTEA_HepaRG_GCLC: Life Technologies and Expression Analysis (LTEA) Assay for Glutamate-cysteine ligase catalytic (GCLC) using HepaRG (AID 2283498)
How it was run: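 Differentiated human HepaRG cells, plated 48 h then switched to serum-free induction medium, were exposed in duplicate for 48 h to 8 half-log concentrations topping at 100 uM in 0.5% DMSO. GCLC mRNA was quantified by qRT-PCR against ACTB, GAPDH and POLR2A.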

[7] = read-out: growth arrest and DNA damage 45 (GADD45G), GADD45G (gene 10912); test: LTEA_HepaRG_GADD45G: Life Technologies and Expression Analysis (LTEA) Assay for growth arrest and DNA damage 45 (GADD45G) using HepaRG (AID 2283499)
How it was run: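 Gain or loss of GADD45G mRNA, quantified by TaqMan qRT-PCR against three housekeeping genes, is fitted in both directions relative to 0.5% DMSO. Human HepaRG cultures receive test chemical for 48 h at up to 100 uM.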

[8] = read-out: Glutamate-cysteine ligase regulatory (GCLM), GCLM (gene 2730); test: LTEA_HepaRG_GCLM: Life Technologies and Expression Analysis (LTEA) Assay for Glutamate-cysteine ligase regulatory (GCLM) using HepaRG (AID 2283500)
How it was run: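 Cells were plated, cultured 48 h, switched to serum-free induction medium, then dosed in duplicate for 48 h at eight half-log concentrations up to 100 uM. RNA was then profiled by qRT-PCR; gain or loss versus DMSO was fitted.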

[9] = read-out: Glutathione S-transferase M3 (GSTM3), GSTM3 (gene 2947); test: LTEA_HepaRG_GSTM3: Life Technologies and Expression Analysis (LTEA) Assay for Glutathione S-transferase M3 (GSTM3) using HepaRG (AID 2283501)
How it was run: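 HepaRG, plated 48 h, then serum-free induction medium; test chemical 48 h, duplicate; 100 uM top, half-log x8, 0.5% DMSO. Read-out: GSTM3 mRNA (TaqMan qRT-PCR, Fluidigm array). Bidirectional fit vs DMSO.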

Measured: AC50

Chain of Cytochrome P450 3A7 (Homo sapiens) (P24462 whole entry, looked up): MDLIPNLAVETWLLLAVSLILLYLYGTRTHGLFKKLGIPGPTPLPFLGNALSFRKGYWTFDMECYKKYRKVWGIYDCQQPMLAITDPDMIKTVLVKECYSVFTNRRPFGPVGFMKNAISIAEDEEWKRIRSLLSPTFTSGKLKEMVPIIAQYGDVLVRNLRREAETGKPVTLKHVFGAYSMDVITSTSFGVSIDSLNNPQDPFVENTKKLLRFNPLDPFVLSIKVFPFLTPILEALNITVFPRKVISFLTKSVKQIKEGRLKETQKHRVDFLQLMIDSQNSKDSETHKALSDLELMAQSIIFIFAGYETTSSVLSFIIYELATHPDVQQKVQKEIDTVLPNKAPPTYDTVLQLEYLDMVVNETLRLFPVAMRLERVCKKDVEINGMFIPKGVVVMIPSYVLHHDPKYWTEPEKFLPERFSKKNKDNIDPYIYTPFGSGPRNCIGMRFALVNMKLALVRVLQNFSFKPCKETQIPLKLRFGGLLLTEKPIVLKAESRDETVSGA

C1=Cc2cccc3cccc1c23
inactive: all assays above

c1ccc(N=Nc2ccccc2)cc1
not listed: [3]
inactive: all other assays above

CCCCOC(=O)c1ccccc1C(=O)OCc1ccccc1
not listed: [3]
inactive: all other assays above

CCNS(=O)(=O)C(F)(F)C(F)(F)C(F)(F)C(F)(F)C(F)(F)C(F)(F)C(F)(F)C(F)(F)F
active: [2] 59.3 µM | [4] 48.2 µM | [5] 48.2 µM | [7] 36.6 µM
not listed: [3]
inactive: all other assays above

CCCCCCCCCCCCCN1CC(C)OC(C)C1 (stereo unspecified)
not listed: [3]
inactive: all other assays above

CCC(C)c1ccc(O)cc1 (stereo unspecified)
active: [6] 0.397 µM
inactive: all other assays above

CN(C)[C@@H]1C(=O)C(C(N)=O)=C(O)[C@@]2(O)C(=O)C3=C(O)c4c(O)cccc4[C@@](C)(O)[C@H]3C[C@@H]12
not listed: [3]
inactive: all other assays above

O=C(O)C1C2CCC(O2)C1C(=O)O (stereo unspecified)
active: [1] 61.1 µM | [2] 77.9 µM | [4] 71.5 µM | [5] 72.4 µM
not listed: [3]
inactive: all other assays above

N#CC(Br)Br
not listed: [3]
inactive: all other assays above

c1ccc(C2CO2)cc1 (stereo unspecified)
not listed: [3] | [9]
inactive: all other assays above

Nc1ccc([N+](=O)[O-])cc1
inactive: all assays above

CO[C@@H]1[C@H](OC(=O)NC(=O)CCl)CC[C@]2(CO2)[C@H]1[C@@]1(C)O[C@@H]1CC=C(C)C
active: [2] 1.96 µM
not listed: [3]
inactive: all other assays above

O=P(OCCCl)(OCCCl)OCCCl
inactive: all assays above

Brc1ccc(Oc2ccccc2)cc1
not listed: [3]
inactive: all other assays above

CC(C)(OOC(C)(C)c1ccccc1)c1ccccc1
active: [1] 40.4 µM
inactive: all other assays above

Nc1cc(Cl)cc(C(=O)O)c1Cl
not listed: [3]
inactive: all other assays above

CCCSC(=O)N(CCC)CCC
not listed: [3]
inactive: all other assays above

Cc1cc(N=Nc2ccccc2C)ccc1N
active: [1] 6.38 µM | CYP3A5 (gene 1577) 3.11 µM | [2] 5.03 µM | [4] 12.8 µM | [5] 5.01 µM | [6] 1.67 µM | [7] 4.14 µM | [8] 50 µM | [9] 1.48 µM

Oc1ccccc1Cl
not listed: [3]
inactive: all other assays above

COP(=S)(OC)SCN1C(=O)c2ccccc2C1=O
not listed: [2]
inactive: all other assays above

[O-][Cl+]O
not listed: [3] | [4]
inactive: all other assays above

Nc1ccc(N=Nc2ccccc2)cc1
inactive: [8]
active: CYP3A5 (gene 1577) 14.2 µM | [2] 21.4 µM | [4] 16.4 µM | [5] 15.1 µM | [6] 7.79 µM | [7] 15.6 µM | [9] 13.2 µM

CCC12COCN1COC2
not listed: [3]
inactive: all other assays above

O=C(Nc1ccccc1)c1ccccc1I
inactive: [1] | CYP3A5 (gene 1577) | [5] | [9]
active: [2] 21.7 µM | [4] 28.9 µM | [6] 29.2 µM | [7] 10.3 µM | [8] 50 µM

c1ccc2c(c1)-c1cccc3cccc-2c13
active: [1] 9.36 µM | [2] 50 µM
not listed: [3] | [4]
inactive: all other assays above

C[N+](C)(C)CC1CO1 (stereo unspecified)
not listed: [3]
inactive: all other assays above

CC(O)CCO (stereo unspecified)
not listed: [3]
inactive: all other assays above

C[C@]12C=CC3=C4CCC(=O)C=C4CC[C@H]3[C@@H]1CC[C@@H]2O
active: [2] 47.7 µM | [7] 60.9 µM | [8] 79 µM
inactive: [5] | [6] | [9]

Nc1ccc(Cl)cc1N
inactive: [8] | [9]
active: CYP3A5 (gene 1577) 17.3 µM | [2] 28.2 µM | [4] 23.1 µM | [5] 27.9 µM | [6] 32.6 µM | [7] 38.8 µM

ClC1=C(Cl)[C@]2(Cl)[C@H]3[C@H]([C@@H]4C=C[C@H]3C4)[C@@]1(Cl)C2(Cl)Cl
active: [1] 8.45 µM | [2] 6.01 µM | [4] 19.4 µM | [8] 12.7 µM
not listed: [3]
inactive: all other assays above

OCCOCCO
not listed: [3]
inactive: all other assays above

CN(C)c1ccccc1
not listed: [3]
inactive: all other assays above

CCOC(=O)[C@]1(c2ccccc2)Oc2ccccc2[C@@H]1N
active: [1] 85.4 µM | [2] 90.1 µM | [4] 90.5 µM | [5] 76.1 µM | [6] 82.4 µM | [7] 87.9 µM | [8] 76.9 µM
inactive: CYP3A5 (gene 1577) | [9]

CN(C)C(=O)Nc1ccc(Cl)cc1
not listed: [3]
inactive: all other assays above

O=[N+]([O-])C(Br)(CO)CO
not listed: [3]
inactive: all other assays above

Clc1ccc(C(c2ccc(Cl)cc2)C(Cl)(Cl)Cl)cc1
active: [2] 50 µM | [3] 50 µM | [7] 16.7 µM
not listed: [1] | CYP3A5 (gene 1577)
inactive: all other assays above

Cc1ccc([N+](=O)[O-])cc1
active: [2] 10 µM | [4] 17.3 µM
not listed: [3]
inactive: all other assays above

CCC[CH2][Sn]([Cl])([CH2]CCC)[CH2]CCC
inactive: [8] | [9]
active: [1] 0.377 µM | CYP3A5 (gene 1577) 82.8 µM | [2] 2.31 µM | [5] 1.67 µM | [6] 50 µM | [7] 5.56 µM

N#CC(Br)(Br)C(N)=O
not listed: [3]
inactive: all other assays above

O=[N+]([O-])c1ccc(Oc2ccc(Cl)cc2Cl)cc1
active: [1] 2.45 µM | [6] 27.1 µM | [8] 50 µM
not listed: [3]
inactive: all other assays above

CCOc1cccc(C2(N3CCN(c4ccccc4)CC3)CCC(C)CC2)c1 (stereo unspecified)
not listed: [3]
inactive: all other assays above

CC(C)(O)c1cnn2c(-c3ccc(F)c(-c4c(F)cccc4C#N)c3)cnc2n1
active: [2] 1.57 µM | [4] 4.14 µM
not listed: [3]
inactive: all other assays above

CCCCCCCCOC(=O)c1ccc(C(=O)OCCCCCCCC)c(C(=O)OCCCCCCCC)c1
not listed: [3]
inactive: all other assays above

[As]#[In]
not listed: [3]
inactive: all other assays above
